Six1-Eya2 blk: inhibitors of human Six1/Eya2 interaction; activity change, % (concentration not given with the values); actives 0.56% (n = 360,000); AlphaScreen GST-Six1/His-Eya2 binding, biochemical; active compounds read low; Q15475+O00167; in the data active = activity change below about -65%; inconclusive = mostly about -30% to -63%
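GST-Six1 + His-Eya2 (5X stock: 250/500 nM); Tris pH 8.0, 300 mM NaCl, 0.05% BSA, 0.02% Tween 20; GSH donor/Ni acceptor beads; 1 h 37 °C dark; AlphaScreen readout.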
PKM2 activator: PKM2 (human) enzyme activation | P14618 | purified PKM2, Kinase-Glo ATP luminescence, activation; response scale: 0% is enzyme alone, no compound | Potency, µM (titrated, usually from 57.5 µM), without a hit: at the highest dose activation, usual class: activators | actives 0.34% (n = 260,000) | AID 1631; also: potency is read from the fitted curve at half-maximal effect; nearly all actives have a fitted effect of over 55% in size
Target sequence (P14618 whole entry, looked up): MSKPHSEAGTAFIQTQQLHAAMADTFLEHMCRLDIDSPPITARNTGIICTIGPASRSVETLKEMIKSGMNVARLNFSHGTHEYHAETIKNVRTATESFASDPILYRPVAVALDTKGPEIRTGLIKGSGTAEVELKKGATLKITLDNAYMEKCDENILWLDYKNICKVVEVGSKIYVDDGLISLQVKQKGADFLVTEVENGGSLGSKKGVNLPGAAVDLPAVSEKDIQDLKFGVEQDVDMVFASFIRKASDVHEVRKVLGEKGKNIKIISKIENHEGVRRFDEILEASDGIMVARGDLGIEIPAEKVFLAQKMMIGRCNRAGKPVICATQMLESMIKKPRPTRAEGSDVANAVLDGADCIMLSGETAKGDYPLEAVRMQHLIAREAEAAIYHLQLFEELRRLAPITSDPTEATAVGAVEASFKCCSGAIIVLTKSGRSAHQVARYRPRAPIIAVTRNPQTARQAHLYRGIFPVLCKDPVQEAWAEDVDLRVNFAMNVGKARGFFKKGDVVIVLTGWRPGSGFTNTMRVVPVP
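Purified hPK-M2 (>95%) run at intermediate activity with 0.1 mM ADP and 0.5 mM PEP in 50 mM imidazole pH 7.2, KCl, MgCl2; 1 h room temperature. ATP formed read by Kinase-Glo luminescence; normalized to uninhibited and no-enzyme controls.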
Gal4-VP16 FLuc: counter-screen for ROR gamma inhibitors: Gal4-VP16 reporter | Potency, µM (titrated, usually from 53.6 µM), for inactives: top-dose activity, negative = inhibition, hits mostly inhibitors | AID 2546 | Drosophila S2 Gal4-VP16 UAS-luciferase, luminescence, 20 h | actives 3.5% (n = 310,000);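 also: Gal4-VP16 expression switched on by copper sulfate through the metallothionein promoter; potency is read from the fitted curve at half-maximal effect; nearly all actives have a fitted effect of over 50% in size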
RORg inh: ROR gamma (mouse) transcription inhibition; actives 5.4% (n = 310,000); Drosophila S2 Gal4-RORgamma UAS-luciferase reporter, 20 h; P51450; AID 2551; Potency, µM (series often up to 53.6 µM), for inactives: at the highest dose activity change, negative = inhibition, most hits filed as inhibitors; also: potency is read from the fitted curve at half-maximal effect; nearly all actives have a fitted effect of over 60% in size
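Using a luciferase readout, inhibitors were identified by reduced reporter activity in Drosophila cells coexpressing a copper-inducible Gal4–ROR gamma fusion and UAS-driven Photinus luciferase, incubated 20 hr after 700 uM copper sulfate.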
CtBP-E1A blk: blocks the CtBP interaction with E1A; actives 0.49% (n = 340,000); activity change, % (no concentration beside the values); AID 651724; AlphaScreen GST-E1A/His-CtBP binding, 1536-well; active compounds read low; in the data active = activity change below about -65%; inconclusive = mostly about -30% to -63%
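Protein mix (5X: 125 nM each GST-E1A, His-CtBP) was incubated with pinned compound 2 h at 37 deg C in dark, in 50 mM Tris pH 8.0 buffer with 300 mM NaCl. Glutathione donor and nickel acceptor beads followed; AlphaScreen signal read after 1 h.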
An asterisk follows results filed as active; ? = inconclusive; nt = not tested or not shown; [ ] = dose if it differs, or a comment. Most compounds without a hit are left out; they make up all but 5.6% or so of the library. Unless noted, calls follow the shape of the dose curve; as a rule, active = well fitted curve in the direction sought with a large enough effect; inconclusive = small, poorly fitted or top-dose-only effect, or another doubt; inactive = no such curve, though single readings can be large; an effect the other way counts as inactive or inconclusive. % is scaled to controls: 0 for no effect and ±100 for the full control effect.

SMILES	Six1-Eya2 blk	PKM2 activator	Gal4-VP16 FLuc	RORg inh	CtBP-E1A blk
O=c1c2c3n(c(=S)nc2[nH]n1-c1ccccc1)CCCCC3	-18	-4%	?	13µM*	-26
O=C(NCCc1ccccc1F)c1ccc2c(c1)OCCO2	-6	-29%	0.79µM*	0.63µM*	4
COc1ccc(-n2c(=S)[nH]c3sc(-c4ccccc4)cc3c2=O)c(OC)c1	-2	-1%	7.1µM*	3.5µM*	-2
COc1ccc(-c2nnc3n2N=C(c2c(OC)cccc2OC)CS3)c(OC)c1	nt	nt	7%	-1%	nt
c1ccc(C(Cc2nc(-c3ccncc3)no2)c2ccccc2)cc1	14	-1%	10µM*	?	7
COc1cc(C(=O)Oc2ccccc2/C=N/NC(=O)c2ccc(Cl)cc2Cl)cc(OC)c1OC	-24	-2%	11µM*	7.1µM*	?
Oc1ccc2ccccc2c1C1Nc2cccc3cccc(c23)N1	-16	2%	?	?	-5
O=C(/C=C/[C@H]1O[C@@H](n2ccc(=O)[nH]c2=O)[C@H](O)[C@@H]1O)NCCN1CCCC1	0	nt	nt	nt	8
Cc1ccc(/C(O)=C2\C(=O)C(=O)N(CC(C)O)C2c2ccccn2)cc1 (stereo unspecified)	3	-5%	-7%	-12%	-2
C/C(=N\NC(=O)CSc1nc2ccccc2s1)c1ccco1	-3	9%	26%	43%	-8
O=C(N/N=C/c1ccco1)/C(=C/c1cccc([N+](=O)[O-])c1)NC(=O)c1ccccc1	-9	-4%	0%	-38%	-13
CCOc1ccc2c(c1)-c1c(ssc1=S)C(C)(C)N2C	?	-1%	?	?	-71*
S=C(NC1CCCC1)N1CCN(c2ccccn2)CC1	-1	-3%	16%	-12%	-2
C/C(=N\Nc1cccc2cccnc12)c1ccc[nH]1	-26	-2%	3%	3.5µM*	-18
c1ccc2c(c1)CCN(c1ncnc3c1[nH]c1ccccc13)C2	-10	9%	6.3µM*	13µM*	-12
Cc1cccc(-n2ccnc2SCC(=O)Nc2nccs2)c1C	-14	-2%	10%	?	-8
S=C(Nc1ccc(Cl)cc1)NC1CCN(Cc2ccccc2)CC1	-3	4%	?	18µM*	-3
Cc1ccccc1C(=O)Nc1ccc2c(c1)OCCO2	10	3%	?	8.9µM*	nt
COC(=O)C1=C[C@@H](C(=O)OC)C2C3=C(C(=O)[C@]2(C)NC(=O)c2ccccc2)[C@H](C)n2c(=O)n(C)c(=O)n2[C@@H]3C1 (stereo partly specified)	nt	nt	-3%	5%	nt
CSc1ccc(C(O)c2ncc(-c3ccccc3F)[nH]2)cc1 (stereo unspecified)	-20	nt	nt	nt	-24
CCC(=O)Nc1cccc2cccnc12	8	-4%	-12%[10 µM]	-18%	nt
COc1ccccc1NC(=O)CSc1nc(N)c(C#N)cc1C#N	-10	14µM*	1%	25%	-10
Cc1cc(C)cc(NC(=O)CSc2nnc(-c3ccccc3C)o2)c1	0	-9%	?	-30%	6
O=C(Nc1nc2cc3c(cc2s1)OCCO3)c1ccco1	-22	-37%	6.3µM*	2.5µM*	-2
O=C(c1ccc(-n2cncn2)c([N+](=O)[O-])c1)N1CCN(S(=O)(=O)c2ccc(F)c(F)c2)CC1	0	nt	nt	nt	16
COc1ccccc1NC(=S)N1CCN(c2cccc(C)c2C)CC1	-4	-3%[11.5 µM]	11µM*	11µM*	-6
FC(F)(F)c1cc(-c2ccccc2)nc(N2CCCCC2)n1	30	-5%	0%	11%	30
Cn1/c(=N\NC(=O)c2ccccc2Cl)sc2ccccc21	3	0%	7%	14%	0
CCC(C)c1ccccc1N1CC(C(=O)Nc2cc(S(=O)(=O)N3CCOCC3)ccc2OC)CC1=O (stereo unspecified)	0	nt	nt	nt	-8

Screens deposited in PubChem BioAssay by National Center for Advancing Translational Sciences (NCATS).
